The targets below were run with C#CCNC(=O)CCSSCCC(=O)NCCc1ccc(C=O)c(C=O)c1 (assay: lysine labeling ratio R10:1 (500 µM / 50 µM probe), SILAC-ABPP in living cells; higher = lower intrinsic lysine reactivity toward the probe, active = 2 or less). Settings: HeLa; probe concentrations 500 vs 50 µM.
Method in brief: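 For each lysine, R is the median over forward and reverse replicates of the filtered median MS1 peptide ratio of high probe to low probe. The probe, an alkyne-tagged, disulfide-linked lysine probe, was given at 500 µM or 50 µM to living SILAC light and heavy HeLa cells in PBS at room temperature, with label swaps. Values are capped at 20.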

UniProt P23284, sequence (P23284 whole entry): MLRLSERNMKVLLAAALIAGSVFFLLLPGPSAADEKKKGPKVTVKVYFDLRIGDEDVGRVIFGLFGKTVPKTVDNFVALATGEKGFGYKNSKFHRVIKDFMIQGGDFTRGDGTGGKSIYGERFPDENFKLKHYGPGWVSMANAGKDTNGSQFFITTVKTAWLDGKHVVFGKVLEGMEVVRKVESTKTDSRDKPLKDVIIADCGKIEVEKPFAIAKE
UniProt Q9Y490, sequence (Q9Y490 whole entry): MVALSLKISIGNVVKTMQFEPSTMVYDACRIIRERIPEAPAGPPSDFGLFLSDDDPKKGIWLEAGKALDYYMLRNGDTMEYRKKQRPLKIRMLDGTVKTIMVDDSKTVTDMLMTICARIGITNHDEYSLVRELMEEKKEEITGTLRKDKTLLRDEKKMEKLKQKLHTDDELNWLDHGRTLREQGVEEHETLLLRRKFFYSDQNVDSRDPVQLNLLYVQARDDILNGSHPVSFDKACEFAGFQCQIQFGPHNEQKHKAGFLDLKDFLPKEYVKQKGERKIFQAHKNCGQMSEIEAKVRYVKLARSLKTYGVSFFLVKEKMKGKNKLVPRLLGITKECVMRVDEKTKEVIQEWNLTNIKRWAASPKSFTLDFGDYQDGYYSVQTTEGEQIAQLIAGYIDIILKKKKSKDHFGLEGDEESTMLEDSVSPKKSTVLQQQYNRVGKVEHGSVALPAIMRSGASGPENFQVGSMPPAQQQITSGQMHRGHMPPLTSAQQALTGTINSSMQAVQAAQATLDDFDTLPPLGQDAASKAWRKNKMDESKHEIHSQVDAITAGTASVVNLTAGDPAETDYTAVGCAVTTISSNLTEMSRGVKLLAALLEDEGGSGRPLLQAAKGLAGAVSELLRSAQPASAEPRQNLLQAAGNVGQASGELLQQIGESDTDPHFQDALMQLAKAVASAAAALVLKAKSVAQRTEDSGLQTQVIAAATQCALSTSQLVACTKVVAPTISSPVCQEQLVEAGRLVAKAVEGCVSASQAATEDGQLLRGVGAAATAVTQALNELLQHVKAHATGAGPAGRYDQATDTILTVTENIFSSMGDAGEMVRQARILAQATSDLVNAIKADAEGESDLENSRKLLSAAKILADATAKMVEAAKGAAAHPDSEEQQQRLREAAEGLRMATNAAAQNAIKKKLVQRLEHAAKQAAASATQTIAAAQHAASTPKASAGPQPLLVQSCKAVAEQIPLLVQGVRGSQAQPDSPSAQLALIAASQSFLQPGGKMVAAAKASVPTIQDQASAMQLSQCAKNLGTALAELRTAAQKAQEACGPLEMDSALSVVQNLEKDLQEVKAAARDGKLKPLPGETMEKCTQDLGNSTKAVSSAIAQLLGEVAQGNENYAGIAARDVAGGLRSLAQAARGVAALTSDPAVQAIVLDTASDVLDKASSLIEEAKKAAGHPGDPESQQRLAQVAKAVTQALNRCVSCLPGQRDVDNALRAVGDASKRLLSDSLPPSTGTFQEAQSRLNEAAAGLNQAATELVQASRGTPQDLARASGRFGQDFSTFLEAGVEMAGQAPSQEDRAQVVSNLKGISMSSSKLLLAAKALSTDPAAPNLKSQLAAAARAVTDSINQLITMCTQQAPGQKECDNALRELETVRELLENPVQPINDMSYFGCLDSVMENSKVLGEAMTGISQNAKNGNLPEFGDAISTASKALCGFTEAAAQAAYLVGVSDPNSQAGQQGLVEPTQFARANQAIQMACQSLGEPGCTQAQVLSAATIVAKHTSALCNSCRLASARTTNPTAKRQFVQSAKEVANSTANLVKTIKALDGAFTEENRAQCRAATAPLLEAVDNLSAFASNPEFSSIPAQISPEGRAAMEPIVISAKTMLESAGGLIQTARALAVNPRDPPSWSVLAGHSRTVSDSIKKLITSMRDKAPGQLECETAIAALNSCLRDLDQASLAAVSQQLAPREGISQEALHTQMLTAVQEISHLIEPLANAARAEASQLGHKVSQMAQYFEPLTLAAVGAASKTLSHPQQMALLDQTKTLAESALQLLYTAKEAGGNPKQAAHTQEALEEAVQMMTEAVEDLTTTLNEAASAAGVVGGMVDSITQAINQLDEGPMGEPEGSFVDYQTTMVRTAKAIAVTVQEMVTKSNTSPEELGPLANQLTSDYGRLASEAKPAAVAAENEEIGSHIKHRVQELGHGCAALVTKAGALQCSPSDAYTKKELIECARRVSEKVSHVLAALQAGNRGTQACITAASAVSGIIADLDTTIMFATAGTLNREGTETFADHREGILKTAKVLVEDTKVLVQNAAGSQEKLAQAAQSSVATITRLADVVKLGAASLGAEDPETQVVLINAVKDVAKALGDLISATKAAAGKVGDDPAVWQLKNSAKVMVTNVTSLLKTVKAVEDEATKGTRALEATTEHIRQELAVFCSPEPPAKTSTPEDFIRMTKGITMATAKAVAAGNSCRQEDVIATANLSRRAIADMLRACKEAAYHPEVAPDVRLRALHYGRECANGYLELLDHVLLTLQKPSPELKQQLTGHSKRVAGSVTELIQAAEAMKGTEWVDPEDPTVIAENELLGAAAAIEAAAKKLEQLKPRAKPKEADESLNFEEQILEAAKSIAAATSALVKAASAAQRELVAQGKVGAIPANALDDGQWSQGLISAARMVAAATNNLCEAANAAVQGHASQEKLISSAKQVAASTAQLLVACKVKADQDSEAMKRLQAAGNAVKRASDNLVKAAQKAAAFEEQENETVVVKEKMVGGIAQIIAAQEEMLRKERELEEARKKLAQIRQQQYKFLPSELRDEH
UniProt Q02487, sequence (Q02487 whole entry): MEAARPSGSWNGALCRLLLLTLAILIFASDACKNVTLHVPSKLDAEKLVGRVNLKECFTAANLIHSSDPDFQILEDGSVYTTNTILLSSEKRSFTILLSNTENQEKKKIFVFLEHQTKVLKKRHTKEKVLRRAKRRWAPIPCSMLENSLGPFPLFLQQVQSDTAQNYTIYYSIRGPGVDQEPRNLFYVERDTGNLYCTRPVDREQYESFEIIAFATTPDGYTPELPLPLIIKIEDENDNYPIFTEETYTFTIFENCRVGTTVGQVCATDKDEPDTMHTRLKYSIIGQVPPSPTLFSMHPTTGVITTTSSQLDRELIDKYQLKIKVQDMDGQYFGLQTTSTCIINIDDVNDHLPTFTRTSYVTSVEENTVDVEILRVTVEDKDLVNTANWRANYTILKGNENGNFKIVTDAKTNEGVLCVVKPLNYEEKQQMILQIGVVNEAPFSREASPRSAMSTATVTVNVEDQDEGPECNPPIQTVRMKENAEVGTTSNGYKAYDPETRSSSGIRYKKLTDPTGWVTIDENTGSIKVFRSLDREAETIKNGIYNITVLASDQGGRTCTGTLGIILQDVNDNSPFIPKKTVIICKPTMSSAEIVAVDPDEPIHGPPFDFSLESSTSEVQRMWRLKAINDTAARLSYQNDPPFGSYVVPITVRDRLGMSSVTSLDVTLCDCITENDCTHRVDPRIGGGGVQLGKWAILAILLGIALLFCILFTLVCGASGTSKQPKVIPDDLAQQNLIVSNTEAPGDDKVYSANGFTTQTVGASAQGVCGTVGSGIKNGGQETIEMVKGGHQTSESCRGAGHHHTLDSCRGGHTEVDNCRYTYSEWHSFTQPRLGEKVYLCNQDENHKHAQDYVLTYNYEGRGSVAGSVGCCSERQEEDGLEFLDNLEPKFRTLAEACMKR
UniProt O75390, sequence (O75390 whole entry): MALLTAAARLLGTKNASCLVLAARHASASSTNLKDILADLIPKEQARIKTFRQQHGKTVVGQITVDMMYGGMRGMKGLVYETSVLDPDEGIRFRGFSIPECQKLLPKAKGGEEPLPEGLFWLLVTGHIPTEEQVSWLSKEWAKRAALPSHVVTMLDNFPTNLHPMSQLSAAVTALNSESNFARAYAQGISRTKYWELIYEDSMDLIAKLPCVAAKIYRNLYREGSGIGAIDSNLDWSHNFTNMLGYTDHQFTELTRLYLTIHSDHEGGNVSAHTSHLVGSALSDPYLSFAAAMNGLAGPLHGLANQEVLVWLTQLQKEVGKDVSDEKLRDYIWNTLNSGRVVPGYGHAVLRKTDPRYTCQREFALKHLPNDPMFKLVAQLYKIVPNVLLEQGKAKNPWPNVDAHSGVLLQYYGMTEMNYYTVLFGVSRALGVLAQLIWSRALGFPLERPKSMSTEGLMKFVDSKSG
UniProt O43570, sequence (O43570 whole entry): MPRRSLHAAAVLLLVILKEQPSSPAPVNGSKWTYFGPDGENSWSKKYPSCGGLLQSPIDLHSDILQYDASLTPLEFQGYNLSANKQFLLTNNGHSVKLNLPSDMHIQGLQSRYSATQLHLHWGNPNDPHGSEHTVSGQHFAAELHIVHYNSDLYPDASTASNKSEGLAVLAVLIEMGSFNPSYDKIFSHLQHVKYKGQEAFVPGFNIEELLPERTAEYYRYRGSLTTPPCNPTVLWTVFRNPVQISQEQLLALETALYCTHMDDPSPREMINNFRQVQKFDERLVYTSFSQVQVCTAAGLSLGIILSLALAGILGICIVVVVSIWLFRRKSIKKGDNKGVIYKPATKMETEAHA
UniProt Q9NV96, sequence (Q9NV96 whole entry): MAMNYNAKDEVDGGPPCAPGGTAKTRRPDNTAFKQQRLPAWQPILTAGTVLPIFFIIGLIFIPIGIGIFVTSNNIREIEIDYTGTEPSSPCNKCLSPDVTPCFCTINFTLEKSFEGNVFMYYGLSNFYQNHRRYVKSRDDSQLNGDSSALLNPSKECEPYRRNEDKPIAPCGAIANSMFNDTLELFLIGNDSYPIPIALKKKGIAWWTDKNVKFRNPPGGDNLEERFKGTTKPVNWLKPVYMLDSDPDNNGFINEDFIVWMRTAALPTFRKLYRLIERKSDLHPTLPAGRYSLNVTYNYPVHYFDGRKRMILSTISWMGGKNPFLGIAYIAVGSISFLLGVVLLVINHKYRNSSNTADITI

| Target | lysine labeling ratio R10:1 |
| --- | --- |
| RPL34 (lysine site: K19) (UniProt P49207) | 2.71 (inactive) |
| SPTAN1 (lysine site: K1699) (UniProt Q13813) | 3.27 (inactive) |
| SMOC1 (lysine site: K53) (UniProt Q9H4F8) | 2.22 (inactive) |
| UniProt P05787 (lysine site: K483) | 2.46 (inactive) |
| UniProt Q15149 (lysine site: K597) | 3.48 (inactive) |
| UniProt O43570 (lysine site: K279) | 2.86 (inactive) |
| CTNNA1 (lysine site: K16) (UniProt P35221) | 3.72 (inactive) |
| DYNC1H1 (lysine site: K3621) (UniProt Q14204) | 3.03 (inactive) |
| RPL34 (lysine site: K62) (UniProt P49207) | 10.1 (inactive) |
| NUMA1 (lysine site: K284) (UniProt Q14980) | 2 (active) |
| TXNRD1 (lysine site: K245) (UniProt Q16881) | 7.79 (inactive) |
| UniProt Q6PIU2 (lysine site: K359) | 1.48 (active) |
| CDCP1 (lysine site: K369) (UniProt Q9H5V8) | 2.97 (inactive) |
| HSPA8 (lysine site: K257) (UniProt P11142) | 3.1 (inactive) |
| CORO1C (lysine site: K329) (UniProt Q9ULV4) | 1.19 (active) |
| TMEM30A (lysine site: K155) (UniProt Q9NV96) | 2.09 (inactive) |
| XRCC6 (lysine site: K189) (UniProt P12956) | 4 (inactive) |
| FAT4 (lysine site: K2221) (UniProt Q6V0I7) | 4.75 (inactive) |
| ACSL3 (lysine site: K222) (UniProt O95573) | 2.52 (inactive) |
| CS (lysine site: K43) (UniProt O75390) | 4.66 (inactive) |

| Target | lysine labeling ratio R10:1 |
| --- | --- |
| UniProt Q15800 (lysine site: K284) | 1.82 (active) |
| CDH2 (lysine site: K223) (UniProt P19022) | 2.63 (inactive) |
| PPIB (lysine site: K186) (UniProt P23284) | 3.18 (inactive) |
| STOML2 (lysine site: K254) (UniProt Q9UJZ1) | 5.22 (inactive) |
| ATRN (lysine site: K1133) (UniProt O75882) | 1.81 (active) |
| ITGA5 (lysine site: K910) (UniProt P08648) | 3.88 (inactive) |
| UniProt P55285 (lysine site: K418) | 1.1 (active) |
| TLN1 (lysine site: K1544) (UniProt Q9Y490) | 1.54 (active) |
| NRP1 (lysine site: K536) (UniProt O14786) | 5.72 (inactive) |
| METTL7A (lysine site: K210) (UniProt Q9H8H3) | 1.36 (active) |
| EWSR1 (lysine site: K644) (UniProt Q01844) | 1.76 (active) |
| AXL (lysine site: K211) (UniProt P30530) | 2.55 (inactive) |
| SEMA3C (lysine site: K613) (UniProt Q99985) | 5.77 (inactive) |
| UniProt Q9NYU2 (lysine site: K362) | 3.31 (inactive) |
| APP (lysine site: K522) (UniProt P05067) | 5.65 (inactive) |
| PSMA4 (lysine site: K210) (UniProt P25789) | 1.69 (active) |
| ITGA1 (lysine site: K291) (UniProt P56199) | 7.48 (inactive) |
| KRT18 (lysine site: K417) (UniProt P05783) | 10.9 (inactive) |
| RPLP0 (lysine site: K106) (UniProt P05388) | 0.868 (active) |
| DSC2 (lysine site: K381) (UniProt Q02487) | 1.71 (active) |
